These results are taken from PubChem BioAssay (NCI).

Molecules are shown by their SMILES. Compounds without any hit were thinned out: in the full panel of roughly 83,000, 20% have a hit.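 Treatment: one concentration, 48 hours, 96-well format. Scoring: percent growth, with anything below 10 considered active.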 Unmarked numbers belong to inactive results. Active and inactive are the calls of the source.

The test has as its system HL-60(TB) leukemia. In words: NCI-60 one-dose screen, 48 h (100 = growth as untreated, 0 = no growth, -100 = all killed). The conditions noted are these: 10 µM unless noted.
For the compound `Cc1c(C(=O)O)nnn1-c1nccs1`, the growth was 95.5%.

With `O=C(O)c1ccc2c(c1Sc1ccccc1)C(=O)c1ccccc1C2=O`, the growth is 95.8%.

With `O=C1C2=C(C(=O)c3c(O)ccc(O)c31)N(c1cccnc1)Cc1ccccc1O2`, the growth is -23.5% (active).

Consider `O=C(c1ccccc1)c1ccc(O)c2ncccc12`, for which the growth is 19.8%.

As to `C=C1C(=O)O[C@@H]2[C@H]3[C@H](COC(C)=O)[C@@H](OC(C)=O)C[C@H]3C(=C)[C@@H](O)C[C@@H]12`, the growth was 78.9%.

As to `O=c1c(O)cccn1CCCNCCCN(CCCn1cccc(O)c1=O)CCCn1cccc(O)c1=O`, the growth was 120%.
